# Test results published in the supplement of paper PMC4466140.
# B1: unnamed (peptide)
# chain: MKRSRPSRSIPYTTP
# B2: unnamed (peptide)
# chain: NMLKKKPLKKPLKRF
# B3: unnamed (peptide)
# chain: NTMKKRPAPPSLPSL
# B4: unnamed (peptide)
# chain: GRSRLFPHSPLGRSS
# Target: AgAbp1
# Assay: SPOT peptide array binding signal intensity (averaged, normalized) (arbitrary units (background-subtracted, floor 0; scale differs between SH3 domains)); higher = stronger binding of the SH3 domain to the peptide
# How it was run: (§1)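 Peptides were synthetic 15-mers on cellulose membranes, with every cysteine replaced by serine. They were incubated overnight at 4°C with GST-SH3 domains from four yeast species at 10 μg/ml in TBS-based blocking buffer. Binding signal, the replicate-averaged normalized and background-subtracted spot intensity, is in arbitrary units that differ between domains.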
row,Binder,SPOT peptide array binding signal intensity
1,B1,92
2,B3,93
3,B4,93

# Target: AgBbc1
# Assay: as above
# How it was run: as §1
row,Binder,SPOT peptide array binding signal intensity
1,B1,65.5
2,B3,21
3,B4,13.8

# Target: AgBem1-D1
# Assay: as above
# How it was run: as §1
row,Binder,SPOT peptide array binding signal intensity
1,B1,152
2,B3,405
3,B4,88.5

# Target: AgBzz1-D1
# Assay: as above
# How it was run: as §1
row,Binder,SPOT peptide array binding signal intensity
1,B1,53
2,B3,152
3,B4,26.5

# Target: AgBzz1-D2
# Assay: as above
# How it was run: as §1
row,Binder,SPOT peptide array binding signal intensity
1,B1,22
2,B3,240
3,B4,0.5

# Target: AgCyk3
# Assay: as above
# How it was run: as §1
row,Binder,SPOT peptide array binding signal intensity
1,B1,8
2,B3,≤ 0
3,B4,0.5

# Target: AgFus1
# Assay: as above
# How it was run: as §1
row,Binder,SPOT peptide array binding signal intensity
1,B1,121
2,B3,375
3,B4,454

# Target: AgHof1
# Assay: as above
# How it was run: as §1
row,Binder,SPOT peptide array binding signal intensity
1,B1,23.5
2,B3,286
3,B4,14.5

# Target: AgHse1
# Assay: as above
# How it was run: as §1
row,Binder,SPOT peptide array binding signal intensity
1,B1,274
2,B3,641
3,B4,716

# Target: AgLsb1
# Assay: as above
# How it was run: as §1
row,Binder,SPOT peptide array binding signal intensity
1,B1,3.5
2,B3,15.5
3,B4,0.75

# Target: AgLsb4
# Assay: as above
# How it was run: as §1
row,Binder,SPOT peptide array binding signal intensity
1,B1,37
2,B3,61.5
3,B4,39.5

# Target: AgMyo5
# Assay: as above
# How it was run: as §1
row,Binder,SPOT peptide array binding signal intensity
1,B1,3.25
2,B3,66.5
3,B4,≤ 0

# Target: AgNbp2
# Assay: as above
# How it was run: as §1
row,Binder,SPOT peptide array binding signal intensity
1,B1,324
2,B3,384
3,B4,177

# Target: AgRvs167
# Assay: as above
# How it was run: as §1
row,Binder,SPOT peptide array binding signal intensity
1,B1,2.5
2,B3,3.33
3,B4,3.42

# Target: AgSho1
# Assay: as above
# How it was run: as §1
row,Binder,SPOT peptide array binding signal intensity
1,B1,30.5
2,B3,496
3,B4,52.8

# Target: AgSla1-D1-D2
# Assay: as above
# How it was run: as §1
row,Binder,SPOT peptide array binding signal intensity
1,B1,21.5
2,B3,114
3,B4,26

# Target: AgSla1-D3
# Assay: as above
# How it was run: as §1
row,Binder,SPOT peptide array binding signal intensity
1,B1,≤ 0
2,B3,59.8
3,B4,11.2

# Target: CaAbp1-D1
# Assay: as above
# How it was run: as §1
row,Binder,SPOT peptide array binding signal intensity
1,B1,504
2,B3,1570
3,B4,491

# Target: CaAbp1-D2
# Assay: as above
# How it was run: as §1
row,Binder,SPOT peptide array binding signal intensity
1,B1,476
2,B3,892
3,B4,410

# Target: CaBbc1
# Assay: as above
# How it was run: as §1
row,Binder,SPOT peptide array binding signal intensity
1,B1,347
2,B3,151
3,B4,105

# Target: CaBem1-D1
# Assay: as above
# How it was run: as §1
row,Binder,SPOT peptide array binding signal intensity
1,B1,47.5
2,B3,279
3,B4,35

# Target: CaBzz1-D1
# Assay: as above
# How it was run: as §1
row,Binder,SPOT peptide array binding signal intensity
1,B1,172
2,B3,2650
3,B4,53.5

# Target: CaBzz1-D2
# Assay: as above
# How it was run: as §1
row,Binder,SPOT peptide array binding signal intensity
1,B1,158
2,B3,952
3,B4,39.2

# Target: CaCyk3
# Assay: as above
# How it was run: as §1
row,Binder,SPOT peptide array binding signal intensity
1,B1,108
2,B3,13.5
3,B4,3.5

# Target: CaFus1
# Assay: as above
# How it was run: as §1
row,Binder,SPOT peptide array binding signal intensity
1,B1,334
2,B3,1380
3,B4,1070

# Target: CaHof1
# Assay: as above
# How it was run: as §1
row,Binder,SPOT peptide array binding signal intensity
1,B1,≤ 0
2,B3,0.5
3,B4,0.75

# Target: CaHse1
# Assay: as above
# How it was run: as §1
row,Binder,SPOT peptide array binding signal intensity
1,B1,55.5
2,B3,262
3,B4,11.1

# Target: CaLsb1
# Assay: as above
# How it was run: as §1
row,Binder,SPOT peptide array binding signal intensity
1,B1,2.75
2,B3,6
3,B4,1

# Target: CaLsb4
# Assay: as above
# How it was run: as §1
row,Binder,SPOT peptide array binding signal intensity
1,B1,590
2,B3,589
3,B4,≤ 0

# Target: CaMyo5
# Assay: as above
# How it was run: as §1
row,Binder,SPOT peptide array binding signal intensity
1,B1,13.8
2,B3,137
3,B4,≤ 0

# Target: SpBzz1-D2
# Assay: as above
# How it was run: as §1
row,Binder,SPOT peptide array binding signal intensity
1,B2,48.2
2,B3,257
3,B4,0.375

# Target: SpCyk3
# Assay: as above
# How it was run: as §1
row,Binder,SPOT peptide array binding signal intensity
1,B2,7.5
2,B3,2
3,B4,≤ 0

# Target: SpHof1
# Assay: as above
# How it was run: as §1
row,Binder,SPOT peptide array binding signal intensity
1,B2,134
2,B3,144
3,B4,68.5

# Target: SpHof1-2
# Assay: as above
# How it was run: as §1
row,Binder,SPOT peptide array binding signal intensity
1,B2,26
2,B3,41.8
3,B4,15

# Target: SpHof1-3
# Assay: as above
# How it was run: as §1
row,Binder,SPOT peptide array binding signal intensity
1,B2,804
2,B3,227
3,B4,412

# Target: SpHse1
# Assay: as above
# How it was run: as §1
row,Binder,SPOT peptide array binding signal intensity
1,B2,772
2,B3,602
3,B4,730

# Target: SpLsb1
# Assay: as above
# How it was run: as §1
row,Binder,SPOT peptide array binding signal intensity
1,B2,31.8
2,B3,12.2
3,B4,0.25

# Target: SpLsb4
# Assay: as above
# How it was run: as §1
row,Binder,SPOT peptide array binding signal intensity
1,B2,388
2,B3,788
3,B4,≤ 0

# Target: SpMyo1
# Assay: as above
# How it was run: as §1
row,Binder,SPOT peptide array binding signal intensity
1,B2,21.8
2,B3,196
3,B4,≤ 0

# Target: SpNbp2
# Assay: as above
# How it was run: as §1
row,Binder,SPOT peptide array binding signal intensity
1,B2,536
2,B3,308
3,B4,419

# Target: SpPex13
# Assay: as above
# How it was run: as §1
row,Binder,SPOT peptide array binding signal intensity
1,B2,73.5
2,B3,55
3,B4,10.5

# Target: SpRvs167
# Assay: as above
# How it was run: as §1
row,Binder,SPOT peptide array binding signal intensity
1,B2,15.8
2,B3,110
3,B4,6.58

# Target: SpSla1-D1-D2
# Assay: as above
# How it was run: as §1
row,Binder,SPOT peptide array binding signal intensity
1,B2,9
2,B3,15
3,B4,10

# Target: SpSla1-D3
# Assay: as above
# How it was run: as §1
row,Binder,SPOT peptide array binding signal intensity
1,B2,106
2,B3,156
3,B4,18.5

# Target: CaNbp2
# Assay: as above
# How it was run: as §1
row,Binder,SPOT peptide array binding signal intensity
1,B3,1280
2,B4,539

# Target: CaRvs167
# Assay: as above
# How it was run: as §1
row,Binder,SPOT peptide array binding signal intensity
1,B3,89
2,B4,3.5

# Target: CaRvs167-3
# Assay: as above
# How it was run: as §1
row,Binder,SPOT peptide array binding signal intensity
1,B3,1.25
2,B4,43.8

# Target: CaSho1
# Assay: as above
# How it was run: as §1
row,Binder,SPOT peptide array binding signal intensity
1,B3,1700
2,B4,513

# Target: CaSla1-D1-D2
# Assay: as above
# How it was run: as §1
row,Binder,SPOT peptide array binding signal intensity
1,B3,648
2,B4,76.5

# Target: CaSla1-D3
# Assay: as above
# How it was run: as §1
row,Binder,SPOT peptide array binding signal intensity
1,B3,246
2,B4,≤ 0

# Target: ScAbp1
# Assay: as above
# How it was run: as §1
row,Binder,SPOT peptide array binding signal intensity
1,B3,30
2,B4,144

# Target: ScBbc1
# Assay: as above
# How it was run: as §1
row,Binder,SPOT peptide array binding signal intensity
1,B3,4.5
2,B4,≤ 0

# Target: ScBem1-D1
# Assay: as above
# How it was run: as §1
row,Binder,SPOT peptide array binding signal intensity
1,B3,1
2,B4,57.2

# Target: ScBzz1-D1
# Assay: as above
# How it was run: as §1
row,Binder,SPOT peptide array binding signal intensity
1,B3,134
2,B4,6.5

# Target: ScBzz1-D2
# Assay: as above
# How it was run: as §1
row,Binder,SPOT peptide array binding signal intensity
1,B3,59
2,B4,29.5

# Target: ScCyk3
# Assay: as above
# How it was run: as §1
row,Binder,SPOT peptide array binding signal intensity
1,B3,11
2,B4,91.5

# Target: ScFus1
# Assay: as above
# How it was run: as §1
row,Binder,SPOT peptide array binding signal intensity
1,B3,457
2,B4,374

# Target: ScHof1
# Assay: as above
# How it was run: as §1
row,Binder,SPOT peptide array binding signal intensity
1,B3,19.5
2,B4,≤ 0

# Target: ScHse1
# Assay: as above
# How it was run: as §1
row,Binder,SPOT peptide array binding signal intensity
1,B3,1410
2,B4,2660

# Target: ScLsb1
# Assay: as above
# How it was run: as §1
row,Binder,SPOT peptide array binding signal intensity
1,B3,29.5
2,B4,≤ 0

# Target: ScLsb2
# Assay: as above
# How it was run: as §1
row,Binder,SPOT peptide array binding signal intensity
1,B3,≤ 0
2,B4,≤ 0

# Target: ScLsb3
# Assay: as above
# How it was run: as §1
row,Binder,SPOT peptide array binding signal intensity
1,B3,344
2,B4,212

# Target: ScLsb4
# Assay: as above
# How it was run: as §1
row,Binder,SPOT peptide array binding signal intensity
1,B3,130
2,B4,1.5

# Target: ScMyo3
# Assay: as above
# How it was run: as §1
row,Binder,SPOT peptide array binding signal intensity
1,B3,350
2,B4,0.25

# Target: ScMyo5
# Assay: as above
# How it was run: as §1
row,Binder,SPOT peptide array binding signal intensity
1,B3,287
2,B4,≤ 0

# Target: ScNbp2
# Assay: as above
# How it was run: as §1
row,Binder,SPOT peptide array binding signal intensity
1,B3,383
2,B4,294

# Target: ScPex13
# Assay: as above
# How it was run: as §1
row,Binder,SPOT peptide array binding signal intensity
1,B3,310
2,B4,≤ 0

# Target: ScRvs167
# Assay: as above
# How it was run: as §1
row,Binder,SPOT peptide array binding signal intensity
1,B3,64.5
2,B4,12.3

# Target: ScSho1
# Assay: as above
# How it was run: as §1
row,Binder,SPOT peptide array binding signal intensity
1,B3,837
2,B4,1020

# Target: ScSla1-D1-D2
# Assay: as above
# How it was run: as §1
row,Binder,SPOT peptide array binding signal intensity
1,B3,234
2,B4,224

# Target: ScSla1-D3
# Assay: as above
# How it was run: as §1
row,Binder,SPOT peptide array binding signal intensity
1,B3,521
2,B4,1.25

# Target: SpAbp1-D1
# Assay: as above
# How it was run: as §1
row,Binder,SPOT peptide array binding signal intensity
1,B3,78.5
2,B4,186

# Target: SpBbc1
# Assay: as above
# How it was run: as §1
row,Binder,SPOT peptide array binding signal intensity
1,B3,3
2,B4,2

# Target: SpBzz1-D1
# Assay: as above
# How it was run: as §1
row,Binder,SPOT peptide array binding signal intensity
1,B3,1170
2,B4,255
